Assay results as given in PubChem BioAssay (NCATS).
Inconclusive results are not listed. A call without a number means that no potency is given here. The source made the active and inactive calls. The call rests on the fitted dose curve; in most records, active means well fitted curve in the direction sought with a large enough effect; inconclusive means small, poorly fitted or top-dose-only effect, or another doubt; inactive means no such curve, though single readings can be large; an effect the other way counts as inactive or inconclusive.

Experiments:
[1] = NS1 protein of Zika virus - qHTS assay to identify small molecule inhibitors in human HEK 293 cells (AID 1347053); further: nearly all actives have a fitted effect of over 55% in size
Summary of the method: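 Compound-treated (1 h pre-infection) HEK 293 cells infected with ZIKV MR766, MOI = 0.5; after 24 h at 37 C, NS1 read by TR-FRET; data normalized to uninfected and infected controls.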

[2] = qHTS of pediatric cancer cell lines to identify multiple opportunities for drug repurposing: Primary screen for TC32 cells (AID 1347089); further: nearly all actives have a fitted effect of over 60% in size
Summary of the method: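 Luminescent ATP read-out (CellTiter-Glo) of metabolically active TC32 cells after 48 h exposure. Concentration-response curves came from 11-point (MIPE, 0.78 nM–46 µM) or 8-point (NPC, 0.59 nM–46 µM) primary titrations; follow-up used 11 points.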

[3] = qHTS of pediatric cancer cell lines to identify multiple opportunities for drug repurposing: Primary screen for DAOY cells (AID 1347090); further: nearly all actives have a fitted effect of over 55% in size
Summary of the method: (§1)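 Viability measured as metabolically active cells via CellTiter-Glo luminescence following 48 hours of compound exposure, 11-point dilutions in confirmatory testing. 500-1,000 cells/well plated 5 hours before dosing; controls were DMSO and 2.3 µM bortezomib.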

[4] = qHTS of pediatric cancer cell lines to identify multiple opportunities for drug repurposing: Primary screen for SJ-GBM2 cells (AID 1347091)
Summary of the method: as §1

[5] = qHTS of pediatric cancer cell lines to identify multiple opportunities for drug repurposing: Primary screen for A673 cells (AID 1347092); further: nearly all actives have a fitted effect of over 45% in size
Summary of the method: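 Cell viability of A673 measured by CellTiter-Glo ATP luminescence after 48 hours compound exposure. Dilution series spanned 0.78 nM to 46 µM (MIPE, 11-point) or 0.59 nM to 46 µM (NPC, 8-point); bortezomib 2.3 uM positive control.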

[6] = qHTS of pediatric cancer cell lines to identify multiple opportunities for drug repurposing: Primary screen for SK-N-MC cells (AID 1347093)
Summary of the method: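 Metabolically active cells were quantified by ATP-dependent luminescence (CellTiter-Glo, 15 min at room temperature) following 48 h treatment. Cells had been plated at 500-1,000 per well and settled for 5 h beforehand.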
Potency means the concentration at half of the fitted maximal effect.

Structure (SMILES) | Potency [1] | Potency [2] | Potency [3] | Potency [4] | Potency [5] | Potency [6]
CC(Oc1ccc(O)cc1)(P(=O)(O)O)P(=O)(O)O | inactive | inactive | inactive | inactive | inactive | 
CCCCOc1ccc(C(=O)Nc2ccc(F)cc2F)cc1 | inactive | inactive | inactive | inactive |  | 
C=C(C)[C@@H]1CC[C@]2(C(=O)O)CC[C@]3(C)[C@H](CC[C@@H]4[C@@]5(C)CC[C@H](O)C(C)(C)[C@@H]5CC[C@]43C)[C@@H]12 | inactive | inactive | inactive | 18700 nM (active) |  | 
C[C@@H](NCc1cc2ccccc2[nH]1)c1cccc2ccccc12 | inactive | inactive | inactive | inactive |  | 
N#CC(=Cc1ccc(O)c(O)c1)C(=O)NCc1ccccc1 | inactive |  |  |  |  | 
CON=C(C(=O)N[C@@H]1C(=O)N2C(C(=O)O)=C(CSC(=O)c3ccco3)CS[C@H]12)c1csc(N)n1 | inactive | inactive | inactive | inactive |  | 
CC(Cc1ccc(O)c(O)c1)(NN)C(=O)O (configuration not stated) | inactive | inactive | inactive | inactive |  | 
C[C@]12CCC(=O)C=C1[C@@H]1CC1[C@H]1[C@H]3[C@@H]4C[C@H]4[C@@]4(CCC(=O)O4)[C@@]3(C)CC[C@H]12 (some centres not stated) | inactive | inactive | inactive |  |  | 
CON=C(C(=O)N[C@@H]1C(=O)N2C(C(=O)O)=C(Cn3ccc(=N)n3CCO)CS[C@H]12)c1csc(N)n1 | inactive | inactive | inactive | inactive | inactive | 
Cc1ccc2nc(NCCN)c3ncc(C)n3c2c1 | 26400 nM (active) | 23400 nM (active) | 14800 nM (active) | 11800 nM (active) | 1870 nM (active) | 1660 nM (active)
C[C@H](CCC(=O)O)[C@H]1CCC2C3C[C@H](O)[C@@H]4C[C@H](O)CC[C@]4(C)C3CC[C@@]21C (some centres not stated) | inactive | inactive | inactive | inactive | inactive | inactive
CC(=O)C1=C(O)C=C2Oc3c(C(C)=O)c(O)c(C)c(O)c3C2(C)C1=O (configuration not stated) | inactive | inactive | inactive | 2350 nM (active) | 187 nM (active) | 
C[N+]1(C)[C@@H]2C[C@@H](OC(=O)C(O)(c3cccs3)c3cccs3)C[C@H]1[C@@H]1O[C@@H]12 | inactive | inactive | inactive | inactive | inactive | inactive
COc1cc([C@@H]2c3cc4c(cc3[C@@H](O[C@@H]3O[C@@H]5CO[C@@H](c6cccs6)O[C@@H]5[C@H](O)[C@@H]3O)[C@H]3COC(=O)[C@H]23)OCO4)cc(OC)c1O | 296 nM (active) | 208 nM (active) | 372 nM (active) | 118 nM (active) | 372 nM (active) | 93.5 nM (active)
CC(C)OC(=O)[C@H](C)N[P@](=O)(OC[C@H]1O[C@@H](n2ccc(=O)[nH]c2=O)[C@](C)(F)[C@H]1O)Oc1ccccc1 | inactive | inactive | inactive | inactive | inactive | inactive
Cc1noc(-c2ccc(CSCCC(=O)O)cc2)c1NC(=O)OC(C)c1ccccc1Cl (configuration not stated) | inactive | inactive | inactive | inactive | inactive | 
Cc1cnc(Nc2ccc(CN3CCOCC3)cc2)nc1Nc1cccc(S(=O)(=O)NC(C)(C)C)c1 | 33200 nM (active) | 9300 nM (active) | 4690 nM (active) | 2960 nM (active) | 2960 nM (active) | 833 nM (active)
CC(=O)OCC(=O)[C@@]12N=C(C)O[C@H]1C[C@H]1[C@@H]3CCC4=CC(=O)C=C[C@]4(C)[C@@H]3[C@@H](O)C[C@@]12C | inactive | inactive | inactive | inactive | inactive | inactive
Cc1cc(-c2nnc3n2CCCCC3)c(C)n1-c1ccccc1 | inactive | inactive | inactive | inactive | inactive | inactive
Cc1ncc(-c2ccnc(Nc3ccc(S(C)(=O)=O)cc3)n2)n1C(C)C | 4690 nM (active) | 13100 nM (active) | 4690 nM (active) | 1320 nM (active) | 935 nM (active) | 2350 nM (active)
N#Cc1c(NC(=O)c2cccc3ccccc23)sc2c1CCCC2 | 10500 nM (active) | 1040 nM (active) | 296 nM (active) | 332 nM (active) | 235 nM (active) | 235 nM (active)
Nc1nc2c(c(=O)[nH]1)N(C=O)[C@H](CNc1ccc(C(=O)N[C@@H](CCC(=O)O)C(=O)O)cc1)CN2 | inactive | inactive | inactive | inactive | 7430 nM (active) | inactive
C=CC(=O)Nc1cccc(Nc2nc(NC3CCC(N(C)C)CC3)nc3c2ncn3C(C)C)c1 (configuration not stated) | 11800 nM (active) | 1470 nM (active) | 3 nM (active) | 235 nM (active) | 11.8 nM (active) | 4.2 nM (active)
CN(C)c1ccc(C(=O)NCCCCCCC(=O)NO)cc1 | inactive | 2620 nM (active) | 2350 nM (active) | 743 nM (active) | 1180 nM (active) | 332 nM (active)
